From PubChem BioAssay (NCATS)
Inconclusive results are not listed. Activity calls are given as the source filed them. Calls come from the whole dose curve; as a rule, active = well fitted curve in the direction sought with a large enough effect; inconclusive = small, poorly fitted or top-dose-only effect, or another doubt; inactive = no such curve, though single readings can be large; an effect the other way counts as inactive or inconclusive.

Legend:
[1] = molecular target: Metallo-beta-lactamase type 2 (Klebsiella pneumoniae) (UniProt C7C422); test: qHTS to identify inhibitors of the New Delhi Metallo-beta-lactamase (NDM): assay validation screen against the NCATS LOPAC Collection (AID 1794843); note: % is set by controls: 0 for no effect and ±100 for the full control effect
Chain of Metallo-beta-lactamase type 2 (Klebsiella pneumoniae) (C7C422 whole entry, looked up): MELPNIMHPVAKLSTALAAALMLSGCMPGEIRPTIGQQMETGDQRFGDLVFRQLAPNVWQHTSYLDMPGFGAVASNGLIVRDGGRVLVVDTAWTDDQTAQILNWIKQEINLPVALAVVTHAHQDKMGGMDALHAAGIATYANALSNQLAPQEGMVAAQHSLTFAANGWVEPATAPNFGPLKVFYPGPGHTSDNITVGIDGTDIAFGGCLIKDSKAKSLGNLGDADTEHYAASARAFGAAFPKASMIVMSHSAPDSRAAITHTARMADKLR
Summary of the method: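 Absorbance at 485 nm from nitrocefin turnover (50 uM solution added), read at plateau, gives the read-out. Compounds in DMSO were incubated first with 2 nM final NDM-1 in pH 7.0 HEPES buffer containing 1 uM ZnSO4 and 0.01% Tween20.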

[2] = molecular target: Glutathione peroxidase 1 (Homo sapiens) (UniProt P07203); test: Primary qHTS Assay for Inhibitors of Recombinant Selenoprotein Glutathione Peroxidase 1 (GPX1) (AID 1845191); note: nearly all actives have a fitted effect of over 65% in size; for activity, negative = inhibition: % is set by controls: 0 for no effect and ±100 for the full control effect
Chain of Glutathione peroxidase 1 (Homo sapiens) (P07203 whole entry, looked up): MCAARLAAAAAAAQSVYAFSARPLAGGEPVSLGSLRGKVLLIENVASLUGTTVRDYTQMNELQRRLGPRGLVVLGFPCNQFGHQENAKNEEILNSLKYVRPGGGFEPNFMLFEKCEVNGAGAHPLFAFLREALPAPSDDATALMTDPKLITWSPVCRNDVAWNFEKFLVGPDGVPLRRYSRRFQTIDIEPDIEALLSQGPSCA
Summary of the method: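 NADPH consumption tracked by fluorescence at 340/450 nm between t=0 and t=15 min, room temperature. Final mix: 10 nM GPX1, 100 nM glutathione reductase, 1 mM GSH, 0.5 mM NADPH, 0.5 mM cumene hydroperoxide, 0.01% BSA; 30 min compound–enzyme preincubation.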

[3] = molecular target: Phospholipid hydroperoxide glutathione peroxidase GPX4 (Homo sapiens) (UniProt P36969); test: Primary qHTS Assay for Inhibitors of Recombinant Selenoprotein Glutathione Peroxidase 4 (GPX4) (AID 1845192); conditions: outcome: dose series up to 50 µM unless noted; note: nearly all actives have a fitted effect of over 65% in size
Chain of Phospholipid hydroperoxide glutathione peroxidase GPX4 (Homo sapiens) (P36969 whole entry, looked up): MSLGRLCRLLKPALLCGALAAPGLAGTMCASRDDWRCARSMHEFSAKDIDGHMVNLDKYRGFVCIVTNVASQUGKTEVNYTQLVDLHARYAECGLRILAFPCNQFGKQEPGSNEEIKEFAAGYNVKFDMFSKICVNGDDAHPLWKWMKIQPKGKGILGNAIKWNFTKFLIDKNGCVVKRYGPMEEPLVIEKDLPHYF
Summary of the method: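 NADPH consumption followed by fluorescence at 340/450 nm, t=0 and after 15 min at room temperature. Reaction started with cumene hydroperoxide (0.5 mM final) after 30 min compound–GPX4 preincubation; final 200 nM GPX4, 100 nM GR, 1 mM GSH, 0.5 mM NADPH.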

[4] = qHTS profiling for inhibitors of Plasmodium falciparum proliferation (AID 504749); note: nearly all actives have a fitted effect of over 60% in size; note: potency is the fitted concentration of half-maximal effect;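 for activity, negative = inhibition: 0% = DMSO vehicle and full inhibition = artemisinin control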; conditions: P. falciparum in erythrocytes, SYBR Green DNA, 72 h
Summary of the method: (§1)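 In a 72 h erythrocytic culture (37 C, humidified, 5% CO2) at 2.5% hematocrit and 0.3% starting parasitemia, compounds were tested; SYBR Green I in detergent lysis buffer stained parasite DNA overnight.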

[5] = test system: 3D7; test: as above; conditions: P. falciparum in erythrocytes, SYBR Green DNA, 72 h; series mostly up to 28.7 µM
Summary of the method: as §1

[6] = test system: AA1029; test: as above; conditions: P. falciparum in erythrocytes, SYBR Green DNA, 72 h; series mostly up to 28.7 µM
Summary of the method: as §1

[7] = test system: AS120; test: as above; conditions: P. falciparum in erythrocytes, SYBR Green DNA, 72 h; series mostly up to 28.7 µM
Summary of the method: as §1

[8] = test system: ATS189; test: as above; conditions: P. falciparum in erythrocytes, SYBR Green DNA, 72 h; series mostly up to 28.7 µM
Summary of the method: as §1

[9] = test system: ATS95; test: as above; conditions: P. falciparum in erythrocytes, SYBR Green DNA, 72 h; series mostly up to 28.7 µM
Summary of the method: as §1

[10] = test system: C2A; test: as above; conditions: P. falciparum in erythrocytes, SYBR Green DNA, 72 h; series mostly up to 28.7 µM
Summary of the method: as §1

[11] = test system: CP185; test: as above; conditions: P. falciparum in erythrocytes, SYBR Green DNA, 72 h; series mostly up to 28.7 µM
Summary of the method: as §1

[12] = test system: CP191; test: as above; conditions: P. falciparum in erythrocytes, SYBR Green DNA, 72 h; series mostly up to 28.7 µM
Summary of the method: as §1

[13] = test system: 7G8; test: as above; conditions: P. falciparum in erythrocytes, SYBR Green DNA, 72 h; series mostly up to 28.7 µM
Summary of the method: as §1

[14] = at 28.7 µM (top of the series), parasite line A
[15] = at 28.7 µM (top of the series), parasite line B

CCOC(=O)C1=C(C)NC(C)=C(C(=O)OC)C1c1cccc(Cl)c1Cl (configuration not stated)
inactive: Potency [1] | Potency [2] | outcome [3] | activity, negative = inhibition [4, 14] -7.27% | activity, negative = inhibition [4, 15] -5.02% | Potency [5] | Potency [6] | Potency [7] | Potency [8] | Potency [9] | Potency [10] | Potency [11] | Potency [12]

CCOC(=O)C1=C(C)NC(C)=C(C(=O)OC)C1c1cccc([N+](=O)[O-])c1 (configuration not stated)
inactive: Potency [1] | Potency [2] | outcome [3] | Potency [10]
active: Potency [13] 10 µM | Potency [6] 11.2 µM | Potency [7] 11.2 µM

CN(C)CCN(Cc1cccs1)c1ccccn1
active: Potency [6] 10 µM | Potency [7] 12.6 µM
inactive: Potency [1] | Potency [2] | outcome [3] | activity, negative = inhibition [4, 14] 5.46% | activity, negative = inhibition [4, 15] 6.28% | Potency [5] | Potency [12]

CCCC(C(=O)OCCN(CC)CC)(c1ccccc1)c1ccccc1
inactive: Potency [1] | Potency [2] | outcome [3]
active: Potency [5] 10 µM | Potency [13] 3.98 µM | Potency [6] 11.2 µM

O=C(O)CP(=O)(O)O
inactive: Potency [2] | outcome [3] | activity, negative = inhibition [4, 14] 3.45% | activity, negative = inhibition [4, 15] -17.2% | Potency [5] | Potency [13] | Potency [6] | Potency [7] | Potency [8] | Potency [9] | Potency [10] | Potency [11] | Potency [12]

Cc1nc2sccn2c(=O)c1CCN1CCC(=C(c2ccc(F)cc2)c2ccc(F)cc2)CC1
active: Potency [13] 10 µM | Potency [7] 11.2 µM
inactive: Potency [1] | Potency [2] | outcome [3]

CN(C)CCOC(=O)COc1ccc(Cl)cc1
inactive: Potency [1] | Potency [2] | outcome [3] | activity, negative = inhibition ([4]; at 12.8 µM (top of the series), parasite line A) 18.7% | activity, negative = inhibition ([4]; at 12.8 µM (top of the series), parasite line B) -4.94% | Potency [13] | Potency [6] | Potency [7] | Potency [8] | Potency [9] | Potency [10] | Potency [11] | Potency [12]

Brc1c(NC2=NCCN2)ccc2nccnc12
inactive: Potency [1] | Potency [2] | outcome [3] | activity, negative = inhibition [4, 14] 0% | activity, negative = inhibition [4, 15] 3.95% | Potency [6] | Potency [7] | Potency [9] | Potency [10] | Potency [11]
active: Potency [13] 11.2 µM

CC(C)(C)c1ccc(C(=O)CCCN2CCC(OC(c3ccccc3)c3ccccc3)CC2)cc1
active: Potency ([4]; parasite line A) 10 µM | Potency [5] 7.94 µM | Potency [13] 3.55 µM | Potency [6] 10 µM | Potency [7] 6.31 µM | Potency [8] 10 µM | Potency [9] 8.91 µM
inactive: Potency [1] | Potency [2] | outcome [3]

CN(C)C/C=C(/c1ccc(Br)cc1)c1cccnc1
inactive: Potency [1] | Potency [2] | outcome [3] | activity, negative = inhibition [4, 14] -2.53% | Potency [5] | Potency [8] | Potency [10] | Potency [11]
active: Potency [13] 8.91 µM

CC1=NS(=O)(=O)c2cc(Cl)ccc2N1
inactive: Potency [1] | Potency [2] | outcome [3] | activity, negative = inhibition [4, 14] -21.1% | Potency [5] | Potency [13] | Potency [6] | Potency [8] | Potency [9] | Potency [10]

CCn1cc(C(=O)O)c(=O)c2cc3c(cc21)OCO3
inactive: Potency [1] | Potency [2] | outcome [3] | activity, negative = inhibition [4, 14] -8.68% | activity, negative = inhibition [4, 15] -3.36% | Potency [5] | Potency [6] | Potency [7] | Potency [8] | Potency [9] | Potency [10] | Potency [11] | Potency [12]

CCN(CC)CC(=O)Nc1c(C)cccc1C
inactive: Potency [1] | Potency [2] | outcome [3] | activity, negative = inhibition [4, 14] 7.16% | activity, negative = inhibition [4, 15] 15.8% | Potency [5] | Potency [6] | Potency [7] | Potency [8] | Potency [9] | Potency [10] | Potency [11] | Potency [12]
